# Data reported in the supplement of paper PMC12067093, “Discovery and optimisation of a covalent ligand for TRIM25 and its application to targeted protein ubiquitination” (Chemical Science, 2025).
# About 21,000 targets were measured; listed, in parts, are those with the largest changes and a random draw of the rest.
# Compound: CC1Cc2ccccc2N1C(=O)C1CCCN(C1)C(=O)CCl (mixture of isomers) [TRIM25 ligand 11 (diastereomer mixture)]
# Assay: probe-labelled cysteine peptide fold change vs DMSO (competition) (log2 fold change); higher = less target engagement (more negative = stronger competition)
# Settings: THP-1, incubation time: 4 h
# 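Also: competitive chemoproteomic profiling in live THP-1 cells with an iodoacetamide desthiobiotin (IA-DTB) probe, comparing probe-labelled peptide intensities in compound-treated cells against DMSO-treated controls.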
# Chain of UniProt Q9P032 (Q9P032 whole entry): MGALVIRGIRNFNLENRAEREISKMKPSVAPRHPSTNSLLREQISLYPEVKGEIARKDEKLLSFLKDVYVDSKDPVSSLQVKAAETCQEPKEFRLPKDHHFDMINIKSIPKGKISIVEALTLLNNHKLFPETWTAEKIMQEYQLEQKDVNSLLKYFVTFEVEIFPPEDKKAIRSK
# Chain of UniProt Q8TEA1 (Q8TEA1 whole entry): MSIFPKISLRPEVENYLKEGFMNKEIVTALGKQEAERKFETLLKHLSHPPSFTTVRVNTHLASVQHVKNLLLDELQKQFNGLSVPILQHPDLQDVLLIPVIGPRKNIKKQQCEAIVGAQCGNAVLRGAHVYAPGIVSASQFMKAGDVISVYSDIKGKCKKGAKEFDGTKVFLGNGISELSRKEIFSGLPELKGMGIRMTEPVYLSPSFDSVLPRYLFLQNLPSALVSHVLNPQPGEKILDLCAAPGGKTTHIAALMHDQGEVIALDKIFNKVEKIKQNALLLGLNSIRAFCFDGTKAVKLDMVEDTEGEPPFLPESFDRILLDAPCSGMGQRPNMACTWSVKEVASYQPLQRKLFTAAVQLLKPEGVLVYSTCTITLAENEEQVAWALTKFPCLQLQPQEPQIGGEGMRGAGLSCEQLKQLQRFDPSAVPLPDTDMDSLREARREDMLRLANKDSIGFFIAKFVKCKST
# Chain of UniProt Q96P11 (Q96P11 whole entry, looked up): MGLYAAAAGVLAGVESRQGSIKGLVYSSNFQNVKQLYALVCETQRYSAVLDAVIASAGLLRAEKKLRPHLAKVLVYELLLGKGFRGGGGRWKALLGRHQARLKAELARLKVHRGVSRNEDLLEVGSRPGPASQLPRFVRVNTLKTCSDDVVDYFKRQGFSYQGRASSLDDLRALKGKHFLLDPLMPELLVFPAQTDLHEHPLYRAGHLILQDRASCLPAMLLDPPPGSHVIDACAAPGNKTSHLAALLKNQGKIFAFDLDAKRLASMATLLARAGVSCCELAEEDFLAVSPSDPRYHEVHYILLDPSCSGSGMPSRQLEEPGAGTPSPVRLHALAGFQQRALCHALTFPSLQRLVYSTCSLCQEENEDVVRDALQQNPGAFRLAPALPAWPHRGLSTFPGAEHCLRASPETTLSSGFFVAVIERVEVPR
# Chain of UniProt P57740 (P57740 whole entry, looked up): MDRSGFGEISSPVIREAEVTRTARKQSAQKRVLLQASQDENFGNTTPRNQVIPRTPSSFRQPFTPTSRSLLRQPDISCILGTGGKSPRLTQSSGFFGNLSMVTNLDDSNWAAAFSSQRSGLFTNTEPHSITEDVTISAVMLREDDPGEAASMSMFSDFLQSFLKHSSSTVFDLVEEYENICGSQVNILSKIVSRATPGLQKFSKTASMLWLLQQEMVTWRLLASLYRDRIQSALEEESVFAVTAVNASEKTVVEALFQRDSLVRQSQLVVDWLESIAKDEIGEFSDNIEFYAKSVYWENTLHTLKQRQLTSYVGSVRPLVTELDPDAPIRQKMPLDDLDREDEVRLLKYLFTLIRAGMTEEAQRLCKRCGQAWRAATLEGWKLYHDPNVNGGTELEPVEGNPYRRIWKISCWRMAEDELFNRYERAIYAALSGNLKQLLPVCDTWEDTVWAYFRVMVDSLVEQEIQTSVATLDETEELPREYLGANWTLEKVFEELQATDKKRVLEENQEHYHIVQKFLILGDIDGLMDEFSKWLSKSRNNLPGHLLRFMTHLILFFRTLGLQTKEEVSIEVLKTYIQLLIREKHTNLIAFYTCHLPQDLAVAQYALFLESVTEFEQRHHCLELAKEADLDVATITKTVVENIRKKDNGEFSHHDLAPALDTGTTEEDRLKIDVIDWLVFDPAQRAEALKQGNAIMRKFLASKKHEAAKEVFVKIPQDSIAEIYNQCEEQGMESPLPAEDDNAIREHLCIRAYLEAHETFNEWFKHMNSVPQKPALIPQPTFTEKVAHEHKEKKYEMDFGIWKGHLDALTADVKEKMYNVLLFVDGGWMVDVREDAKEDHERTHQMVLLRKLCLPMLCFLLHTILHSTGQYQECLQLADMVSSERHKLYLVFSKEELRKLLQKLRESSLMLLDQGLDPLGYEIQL
# Chain of UniProt Q9BXW6 (Q9BXW6 whole entry, looked up): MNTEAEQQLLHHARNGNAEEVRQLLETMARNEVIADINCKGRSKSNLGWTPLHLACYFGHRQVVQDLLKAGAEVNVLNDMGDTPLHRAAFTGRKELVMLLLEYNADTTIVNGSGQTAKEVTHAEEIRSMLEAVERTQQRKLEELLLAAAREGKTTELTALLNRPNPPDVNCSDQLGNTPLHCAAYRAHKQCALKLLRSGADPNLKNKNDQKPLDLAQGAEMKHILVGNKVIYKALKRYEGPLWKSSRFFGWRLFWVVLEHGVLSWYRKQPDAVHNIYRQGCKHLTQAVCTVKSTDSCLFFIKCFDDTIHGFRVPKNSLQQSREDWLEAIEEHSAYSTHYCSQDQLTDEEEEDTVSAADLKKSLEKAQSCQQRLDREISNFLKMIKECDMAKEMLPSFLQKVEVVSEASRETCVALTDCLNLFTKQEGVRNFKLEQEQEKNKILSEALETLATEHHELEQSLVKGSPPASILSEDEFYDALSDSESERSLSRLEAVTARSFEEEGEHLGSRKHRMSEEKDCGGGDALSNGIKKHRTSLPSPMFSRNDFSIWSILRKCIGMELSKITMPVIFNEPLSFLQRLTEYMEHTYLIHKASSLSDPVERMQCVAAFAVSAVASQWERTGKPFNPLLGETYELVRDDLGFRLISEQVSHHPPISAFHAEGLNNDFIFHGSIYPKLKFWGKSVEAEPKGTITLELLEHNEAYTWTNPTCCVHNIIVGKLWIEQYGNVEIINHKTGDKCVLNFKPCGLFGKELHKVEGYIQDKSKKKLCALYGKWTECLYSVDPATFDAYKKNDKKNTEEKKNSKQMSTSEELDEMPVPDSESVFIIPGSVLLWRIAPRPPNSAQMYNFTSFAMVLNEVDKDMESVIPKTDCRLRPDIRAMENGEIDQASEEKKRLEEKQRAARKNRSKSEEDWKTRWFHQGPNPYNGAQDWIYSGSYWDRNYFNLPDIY
# Chain of UniProt Q8NI08 (Q8NI08 whole entry, looked up): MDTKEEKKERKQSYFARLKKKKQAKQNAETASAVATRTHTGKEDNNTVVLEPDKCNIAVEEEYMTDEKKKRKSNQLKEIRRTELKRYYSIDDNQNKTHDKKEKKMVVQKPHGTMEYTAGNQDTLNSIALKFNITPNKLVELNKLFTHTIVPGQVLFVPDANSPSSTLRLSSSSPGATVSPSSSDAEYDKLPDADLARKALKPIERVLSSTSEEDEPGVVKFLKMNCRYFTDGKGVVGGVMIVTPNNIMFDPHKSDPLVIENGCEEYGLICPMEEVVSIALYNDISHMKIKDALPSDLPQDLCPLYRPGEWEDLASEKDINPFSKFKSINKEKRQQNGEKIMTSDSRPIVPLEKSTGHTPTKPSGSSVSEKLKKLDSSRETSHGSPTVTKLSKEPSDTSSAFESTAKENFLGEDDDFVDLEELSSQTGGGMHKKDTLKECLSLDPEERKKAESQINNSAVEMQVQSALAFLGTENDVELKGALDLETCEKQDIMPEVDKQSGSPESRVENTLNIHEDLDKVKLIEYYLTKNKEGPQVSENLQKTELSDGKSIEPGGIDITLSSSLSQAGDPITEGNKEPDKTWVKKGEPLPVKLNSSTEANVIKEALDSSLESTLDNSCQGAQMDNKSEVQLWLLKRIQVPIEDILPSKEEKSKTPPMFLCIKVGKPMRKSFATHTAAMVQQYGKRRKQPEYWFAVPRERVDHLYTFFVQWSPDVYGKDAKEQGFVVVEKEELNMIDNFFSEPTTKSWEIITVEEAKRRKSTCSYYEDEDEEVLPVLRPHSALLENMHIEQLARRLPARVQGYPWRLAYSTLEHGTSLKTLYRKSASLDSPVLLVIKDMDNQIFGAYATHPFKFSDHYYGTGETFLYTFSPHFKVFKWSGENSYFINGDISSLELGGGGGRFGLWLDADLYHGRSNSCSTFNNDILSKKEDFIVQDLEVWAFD
# Chain of UniProt Q9ULX3 (Q9ULX3 whole entry, looked up): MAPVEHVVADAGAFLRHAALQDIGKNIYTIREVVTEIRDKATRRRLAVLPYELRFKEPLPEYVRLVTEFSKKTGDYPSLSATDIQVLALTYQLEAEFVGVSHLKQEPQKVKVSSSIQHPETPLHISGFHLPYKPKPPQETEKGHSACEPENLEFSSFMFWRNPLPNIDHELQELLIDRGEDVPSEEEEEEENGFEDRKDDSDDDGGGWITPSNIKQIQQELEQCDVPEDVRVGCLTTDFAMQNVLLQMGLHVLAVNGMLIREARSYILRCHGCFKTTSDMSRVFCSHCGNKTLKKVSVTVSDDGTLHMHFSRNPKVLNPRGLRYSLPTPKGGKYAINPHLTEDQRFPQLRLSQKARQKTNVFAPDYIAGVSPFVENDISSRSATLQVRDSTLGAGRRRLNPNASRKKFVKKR
# Chain of UniProt Q9UBB6 (Q9UBB6 whole entry, looked up): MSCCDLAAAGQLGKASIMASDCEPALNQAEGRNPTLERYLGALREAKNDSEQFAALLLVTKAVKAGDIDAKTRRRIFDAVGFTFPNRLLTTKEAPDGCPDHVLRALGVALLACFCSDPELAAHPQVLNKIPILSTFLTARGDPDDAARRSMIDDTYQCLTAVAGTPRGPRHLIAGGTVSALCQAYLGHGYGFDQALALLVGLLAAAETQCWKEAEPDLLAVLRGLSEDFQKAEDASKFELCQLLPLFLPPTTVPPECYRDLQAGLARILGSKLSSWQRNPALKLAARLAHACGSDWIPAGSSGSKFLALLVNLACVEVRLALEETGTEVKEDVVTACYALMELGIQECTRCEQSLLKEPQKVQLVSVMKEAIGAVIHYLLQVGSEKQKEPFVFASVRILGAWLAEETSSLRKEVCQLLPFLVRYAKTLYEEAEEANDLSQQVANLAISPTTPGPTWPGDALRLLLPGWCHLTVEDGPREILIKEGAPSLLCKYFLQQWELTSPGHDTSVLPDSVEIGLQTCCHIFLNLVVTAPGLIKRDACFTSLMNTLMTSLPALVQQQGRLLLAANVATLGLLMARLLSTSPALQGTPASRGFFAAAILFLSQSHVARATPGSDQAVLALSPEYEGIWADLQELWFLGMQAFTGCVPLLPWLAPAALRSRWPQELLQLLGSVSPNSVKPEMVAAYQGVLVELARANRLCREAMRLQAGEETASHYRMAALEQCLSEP
Target,probe-labelled cysteine peptide fold change (10 µM),probe-labelled cysteine peptide fold change (50 µM)
PARK7_Q99497_46_DPVQCSR (UniProt Q99497),0.105,0.0666
NUP155_O75694_667_HNGICIYFSR (UniProt O75694),-0.0348,0.207
NUP205_Q92621_1032_TCLHAILNILEK (UniProt Q92621),0.00038,-0.0819
NID1_P14543_679_EGSPDALQNPCYIGTHGCDTNAACRPGPR (UniProt P14543),0.112,-0.182
OSBPL3_Q9H4L5_114_CIDLDTEEHIYHLK (UniProt Q9H4L5),-0.0859,0.0383
P4HB_P07237_53+56_YLLVEFYAPWCGHCK (UniProt P07237),-0.316,-0.77
PAICS_P22234_266_SESQCR (UniProt P22234),1.85,1.12
PADI2_Q9Y2J8_629_GLLEPLGLECTFIDDISAYHK (UniProt Q9Y2J8),0.0551,0.0618
NUP93_Q8N1F7_328_CGDLLAASQVVNR (UniProt Q8N1F7),0.0268,0.221
NIPBL_Q6KC79_304_GSRPPLILQSQSLPCSSPR (UniProt Q6KC79),0.204,0.00224
NUP133_Q8WUM0_457_IVFNAQGDSVLGAGACGGVPIIFSR (UniProt Q8WUM0),-0.146,-0.142
NUP155_O75694_373_LYFSTCPFR (UniProt O75694),0.15,0.262
P3H1_Q32P28_123_CLGPPAAHSLSEEMELEFR (UniProt Q32P28),0.411,0.646
NEMF_O60524_575_YLTPGDIYVHADLHGATSCVIK (UniProt O60524),0.0554,0.13
NUP107_P57740_749_EHLCIR (UniProt P57740),0.128,0.0884
OSBPL1A_Q9BXW6_520_DCGGGDALSNGIK (UniProt Q9BXW6),0.00496,0.0314
PCID2_Q5JVF3_25_DGASCAELVSFK (UniProt Q5JVF3),-0.115,-0.0805
NDC1_Q9BTX1_9_ATAVSRPCAGR (UniProt Q9BTX1),0.00914,-0.136
OS9_Q13438_181_CDLNGRPR (UniProt Q13438),0.0235,0.139
NLRX1_Q86UT6_713_CTVVAAVLGSGR (UniProt Q86UT6),-0.136,0.223
PATZ1_Q9HBE1_297_EAGILPCGLCGK (UniProt Q9HBE1),0.00899,-0.0723
NOL9_Q5SY16_219_WSMQNFSPQCSIVLLEHLK (UniProt Q5SY16),0.0873,0.0078
PAFAH1B2_P68402_206_ICKPLHELIMQLLEETPEEK (UniProt P68402),-0.486,-0.692
NDRG1_Q92597_289_MADCGGLPQISQPAK (UniProt Q92597),-0.006,-0.0335
OPLAH_O14841_408_LLPASFPCIFGPGENQPLSPEASR (UniProt O14841),-0.283,-0.252
NUDC_Q9Y266_188_WTQTLSELDLAVPFCVNFR (UniProt Q9Y266),-0.0574,0.00376
NVL_O15381_460_LPQAFDFCHLAHLTPGFVGADLMALCR (UniProt O15381),-0.219,-0.00784

Target,probe-labelled cysteine peptide fold change (10 µM),probe-labelled cysteine peptide fold change (50 µM)
P4HB_P07237_312_ILEFFGLKKEECPAVR (UniProt P07237),-0.567,-0.501
PARP4_Q9UKK3_1099_LLVYGFIPHCTQATLCALIQEK (UniProt Q9UKK3),0.224,-0.243
NSUN5_Q96P11_278+279_AGVSCCELAEEDFLAVSPSDPR (UniProt Q96P11),0.234,-0.117
NUP188_Q5SRE5_161_VEYADCVDK (UniProt Q5SRE5),0.394,0.321
NOP58_Q9Y2X3_106_LNLSCIHSPVVNELMR (UniProt Q9Y2X3),0.0103,0.12
NUP133_Q8WUM0_700+702_EVSQVDTICECLLEHEEQVLR (UniProt Q8WUM0),0.507,0.631
NLN_Q9BYT8_451_YNHAACFGLQPGCLLPDGSR (UniProt Q9BYT8),0.193,0.181
PAFAH1B1_P43034_281_EHEHVVECISWAPESSYSSISEATGSETK (UniProt P43034),-0.156,0.158
PAK3_O75914_424_LTDFGFCAQITPEQSKR (UniProt O75914),-0.27,-0.161
PA2G4_Q9UQ80_296_MGVVECAKHELLQPFNVLYEK (UniProt Q9UQ80),-0.781,-0.434
NOL6_Q9H6R4_256_LHPCPPPDFFRPCR (UniProt Q9H6R4),0.0181,0.0433
NEMF_O60524_663_VDESCVWR (UniProt O60524),0.233,0.569
NDUFB10_O96000_119_EGQNYQQNCIK (UniProt O96000),-0.0835,-0.0614
PAK2_Q13177_352_ECLQALEFLHANQVIHR (UniProt Q13177),0.0134,0.223
OAS3_Q9Y6K5_350_AGCSGLGHPIQLDPNQK (UniProt Q9Y6K5),-0.0319,-0.0671
PDHB_P11177_161_GPNGASAGVAAQHSQCFAAWYGHCPGLK (UniProt P11177),0.0327,0.0759
NLRX1_Q86UT6_779_DLRDLLLHDQCQITTLR (UniProt Q86UT6),-0.173,-0.114
PDCD4_Q53EL6_288_GTVDCVQAR (UniProt Q53EL6),0.164,0.233
NDUFAF4_Q9P032_87_AAETCQEPK (UniProt Q9P032),-0.0492,-0.243
NEK1_Q96PY6_276_FLSPQLIAEEFCLK (UniProt Q96PY6),0.0381,0.161
NCOA7_Q8NI08_487_GALDLETCEK (UniProt Q8NI08),-0.182,-0.181
NET1_Q7Z628_267_GYCSNQLAAK (UniProt Q7Z628),0.0505,0.103
NPM3_O75607_79_VEEEDDAEHVLALTMLCLTEGAKDECNVVEVVAR (UniProt O75607),-0.083,0.00371
NUP210_Q8TEM1_746_FVCAPPSR (UniProt Q8TEM1),0.0568,0.329
PALD1_Q9ULE6_631_IPMPDFCAPREEDFDQLLEALR (UniProt Q9ULE6),0.052,0.057
NIT2_Q9NQR4_153_VGLGICYDMR (UniProt Q9NQR4),-0.261,-1.18
PCDH17_O14917_335_DLGPNPIPAHCK (UniProt O14917),0.6,0.546

Target,probe-labelled cysteine peptide fold change (10 µM),probe-labelled cysteine peptide fold change (50 µM)
NKRF_O15226_386_VFLQDHCLAEGYGTKK (UniProt O15226),-0.274,-0.153
NOP2_P46087_393_ILDMCCAPGGK (UniProt P46087),-0.0381,-0.0998
NSUN5P1_Q3KNT7-3_149_AAAGACTPPCT<|>NSUN5_Q96P11-2_461_AAAGACTPPCT (UniProt Q96P11+Q3KNT7),0.129,-0.0921
NVL_O15381_803_EASICALR (UniProt O15381),0.0326,0.175
OAT_P04181_150_VLPMNTGVEAGETACK (UniProt P04181),0.0276,0.0487
NOB1_Q9ULX3_147_GHSACEPENLEFSSFMFWR (UniProt Q9ULX3),-0.0264,-0.119
NSUN6_Q8TEA1_242_ILDLCAAPGGK (UniProt Q8TEA1),0.157,-0.0703
NCDN_Q9UBB6-2_5_ASDCEPALNQAEGR (UniProt Q9UBB6),0.0744,-0.297
ORC5_O43913_10_PHLENVVLCR (UniProt O43913),-0.0683,-0.0422
NIT1_Q86X76_251+259_AIETQCYVVAAAQCGR (UniProt Q86X76),0.553,0.575
NFX1_Q12986_295_STCDSENLAVINK (UniProt Q12986),0.0624,-0.0282
NUP98_P52948_1711_HIQQVDCSGNDLEQLHIK (UniProt P52948),0.207,0.108
NSUN2_Q08J23_673+678_YEPDSANPDALQCPIVLCGWR (UniProt Q08J23),0.0479,0.0634
NF1_P21359_1016_LCQLVEVMMAR (UniProt P21359),0.0549,0.181
NT5DC1_Q5TFE4_139_YYFYDNYFDLPGALLCAR (UniProt Q5TFE4),0.416,0.718
PCBP1_Q15365_293_GYWASLDASTQTTHELTIPNNLIGCIIGR (UniProt Q15365),-0.0964,-0.174
NDRG3_Q9UGV2_30_NFQDFDCQEHDIETTHGVVHVTIR (UniProt Q9UGV2),0.0929,0.0549
P4HA1_P13674_293_QKYEMLCR (UniProt P13674),-0.0868,-0.162
NLRX1_Q86UT6_259_LAGTGLCSDPEEPQEPAAIIVNLLR (UniProt Q86UT6),0.274,-0.746
NDUFB7_P17568_90_HDWDYCEHR (UniProt P17568),0.161,0.191
NEDD4_P46934-4_4_ATCAVEVFGLLEDEENSR (UniProt P46934),-0.669,-0.509
PDS5A_Q29RF7_686_VLSFTHPTSFHSAETYESLLQCLR (UniProt Q29RF7),-0.152,-0.172
NUP43_Q8NFH3_222_VPLHCVDRHPNQQHVVATGGQDGMLSIWDVR (UniProt Q8NFH3),0.271,0.0847
NUS1_Q96E22_235_QKRPTDLDVDTLASLLSSNGCPDPDLVLK (UniProt Q96E22),-0.332,-0.641
NUDT14_O95848_12_CAASPYLRPLTLHYR (UniProt O95848),-0.125,0.0208
PASK_Q96RG2_759+761_ELFFSDQTDQTSSNCSCATSELR (UniProt Q96RG2),0.0516,0.0688
